In all, about 360,000 compounds went through this assay and about 810 (0.23%) were called active. This is one part of a sample in which actives are shown more often than they occur. No stated cut-off is given here; in the data, active means potentiation above about 50%; inconclusive means mostly about 30% to 49%; inactive means weaker than that.
biological target: D(2) dopamine receptor (Homo sapiens) (UniProt P14416); test: Beta-Arrestin HTS for Positive Allosteric Modulators of the Human D2 Dopamine Receptor: Potentiators; settings: DiscoveRx D2 beta-arrestin cells, luminescence, 90 min; stronger effect = higher value; 100% = 57 uM dopamine signal
Sequence (P14416 whole entry, looked up): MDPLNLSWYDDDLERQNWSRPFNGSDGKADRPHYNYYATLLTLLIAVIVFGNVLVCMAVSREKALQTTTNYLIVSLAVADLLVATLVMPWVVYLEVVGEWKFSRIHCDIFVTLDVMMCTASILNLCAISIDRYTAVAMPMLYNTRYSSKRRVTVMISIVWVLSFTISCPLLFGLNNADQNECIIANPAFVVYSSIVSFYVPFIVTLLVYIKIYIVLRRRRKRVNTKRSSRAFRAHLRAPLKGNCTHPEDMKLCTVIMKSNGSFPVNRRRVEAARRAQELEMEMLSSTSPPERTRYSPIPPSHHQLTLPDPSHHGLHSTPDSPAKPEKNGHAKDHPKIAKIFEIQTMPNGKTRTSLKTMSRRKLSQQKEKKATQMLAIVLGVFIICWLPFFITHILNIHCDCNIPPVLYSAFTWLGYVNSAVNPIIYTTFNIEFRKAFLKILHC
Excerpt: There is great interest in identifying small molecule ligands for G-protein coupled receptors (GPCRs) as nearly 50% of all FDA-approved drugs target these important receptor proteins. […] Amongst the dopamine receptors (DARs), the D2 is arguably one of the most validated drug targets in neurology and psychiatry. For instance, all receptor-based antiparkinsonian drugs primarily work via stimulating the D2 DAR, whereas all FDA-approved antipsychotic agents are antagonists of this receptor. The D2 DAR is also therapeutically targeted in other disorders such as restless legs syndrome, tardive dyskinesia, Tourette's syndrome, and hyperprolactinemia.
To this end, a miniaturized qHTS screen was developed to be screened against the Molecular Libraries Small Molecule Repository (MLSMR). This assay seeks to identify potentiators against the D2 DAR.
NIH Molecular Libraries Probe Production Network [MLPCN]
NIH Chemical Genomics Center [NCGC]
PI Name: David Sibley, National Institutes of Neurological Disorders and Stroke
DiscoveRx D2 cells were thawed from frozen stock and seeded at 2,100 cells/ 3 uL/well media (DiscoveRx Plating Reagent 2) with MultiDrop Combi dispenser (Thermo Scientific, Logan, UT) onto white tissue culture treated 1536-well Aurora plates (Brooks Automation, Chelmsford, MA) and allowed to attach overnight at 37 deg C, 5% CO2. Next, 23 nL/well of compound solutions in DMSO were added with a pintool transfer (Kalypsis, San Diego, CA). As the positive control, 1 uL/well dopamine (EC100, 57 uM final concentration) diluted in buffer (HBSS + 10 mM HEPES + SMB + 0.1 %Tween-20) was dispensed to 1 column of each plate. EC20 (Dopamine at 50 nM final concentration) was dispensed to the rest of the plate except columns 1 &2 which were used as negative control (EC=0, buffer only), 1 uL/well as well. The cells were stimulated by compounds and dopamine for 90 minutes at 37 deg C, 5% CO2, after which 1.5 uL/well of DiscoveRx detection reagent was added with BioRAPTR FRD dispenser. The detection reagent was prepared by mixing of Galacton Star Substrate, Emerald II solution and PathHunter buffer (supplied by the assay kit) together at 1:5:19 proportion accordingly just prior to dispensing. The plates were incubated at ambient temperature for 1 hour and then the luminescent signal was read on ViewLux plate reader (PerkinElmer, Waltham, MA).

potentiation, active:
O=C(O)c1ccc(NN=CC2=C(N3CCOCC3)/C(=C/c3ccccc3)CC2)cc1 77.1%
CCCN(CCc1ccccc1)C1CCc2c(O)cccc2C1 (stereo unspecified) 99%
O=C1NC(c2ccc(-c3ccccc3[N+](=O)[O-])o2)C(C(=O)c2ccc(Cl)cc2)C(O)(C(F)(F)F)N1 (stereo unspecified) 55.4%
Cc1ccc(OCc2nnc(SC3CCc4ccccc4C3=O)n2C)cc1 (stereo unspecified) 51.4%
O=C(N/N=C/c1ccc([N+](=O)[O-])cc1)c1c[nH]c2ccccc12 64.1%
Cc1coc2c(O)cc3c(c12)OC1(N2CCCCC2)C(=O)NCCCC31 (stereo unspecified) 70.8%
CC(C)(C)C(=O)OCc1nc(-c2ccc(O)c(O)c2)cs1 70.4%

potentiation, inactive:
CS(=O)(=O)c1sc(C(=O)NC(=S)Nc2ccc(OC(F)(F)F)cc2)c2c1C=CCC2 -5.92%
CC1(C)CC(=O)C=C(NCCN2CCNCC2)C1 -7.29%
CC(C)CCNC(=O)C1CCC(CNc2c(N3CCC(C)CC3)c(=O)c2=O)CC1 (stereo unspecified) -6.3%
COc1ccc(N2CC(C(=O)NCCS(=O)(=O)N3CCN(c4ccccc4)CC3)CC2=O)cc1 (stereo unspecified) -8.09%
Cc1ccc(NC(=O)CN(C)S(=O)(=O)c2cnc[nH]2)cc1C -13%
CCCCC(=O)Nc1nnc(S(=O)(=O)N(C)Cc2ccco2)s1 -7.89%
CNc1cnc(-c2cc(OC)c(OC)c(OC)c2)cn1 0.325%
Cc1ccc(NC(=O)COC(=O)CN2CCCCCC2=O)c(C)c1 -1.65%
Cc1ccc(CN(N=Nc2nonc2N)c2nonc2N)c(C)c1 25.8%
CCC(C)c1ccccc1NC(=O)CN(C)CC(=O)Nc1ccccc1SC (stereo unspecified) 1.68%
O=C(CCc1ccccc1)Nc1ccc(NC(=O)C2CCCCC2)nc1 -8.09%
NC(N)=Nc1nc(-c2ccccc2)c2cc(Cl)ccc2n1 -62.5%
CCOc1ccc(CCNC(=O)CCc2nnc3ccc(N4CCCC4)nn23)cc1OCC 2.77%
Cc1cc(N2CCCC2=O)cc(C)c1S(N)(=O)=O -18.2%
COCCn1c(=O)[nH]c(=O)c2cc(C(=O)c3cc(OC)ccc3O)cnc21 -0.0764%
Cc1nn(CC(=O)Nc2ccc(C#N)cc2)c(C)c1[N+](=O)[O-] -8.67%
Nc1nc(SCC(=O)NCCN2CCOCC2)nc2sc3c(c12)CCC3 -8.51%
O=C(COC(=O)c1cc(-c2cccs2)nn1-c1ccccc1)Nc1cc([N+](=O)[O-])ccc1Cl -0.407%
CCc1ccnc(NC(=O)Nc2ccc(OCc3ccccc3)cc2)c1 -1.75%
CC(C)Nc1nnc(SC(C)C(=O)N(C)C2CCCCC2)s1 (stereo unspecified) -2.23%
O=C(CCC(=O)N1CCN(S(=O)(=O)c2ccc(Cl)cc2)CC1)NCc1cccc(C(F)(F)F)c1 -1.2%
O=C(O)CCCC(=O)Nc1ccccc1-n1ccnc1 -9.58%
CN1OC[C@@H]2CN(C(=O)C(C)(C)C)[C@H](c3ccc(-n4ccnc4)cc3)C[C@@H]21 -5.65%
COc1ccc(CCn2ccc(O)c(Cc3ccc(Cl)cc3Cl)c2=O)cc1OC -38.7%
CCC(C)CCN1CCN=C1N(C)C (stereo unspecified) -8.79%
OCC[C@H]1C[C@@H](O)[C@H](O)[C@@]2(OCCc3ccccc32)O1 -8.36%
COC(=O)[C@]1(C)N[C@H](c2ccc(-c3ccc(Cl)c(Cl)c3)cc2)[C@@H]2C(=O)N(C)C(=O)[C@@H]21 -3.41%
O=C(NCCc1nnc2ccc(SCC(=O)N3CCOCC3)nn12)c1ccccc1 1.02%
Cc1ccc(S(=O)(=O)n2cccc2CO)cc1 -0.194%
CC1=C(C(=O)N(C(C)C)C(C)C)CC(CC(=O)NCC2CCCCC2)C(=O)N1Cc1ccccc1 (stereo unspecified) 1.77%
Cc1ccc(-c2cn3cc(C)ccc3n2)cc1 6.89%
O=C(C/C(=N\NC(=O)c1ccccc1Br)C(F)(F)F)c1cccs1 -15%
Cc1cc(C)cc(C(=O)N(CCc2ccccc2)C2=CC3CCC(C2)N3C)c1 (stereo unspecified) -8.31%
Cc1ccc(S(=O)(=O)NCCc2nnc3ccc(SCc4cccnc4)nn23)cc1 -34.2%
Cc1ccc(S(=O)(=O)N2CCC3(CC2)OCCO3)c(C)c1 -6.31%
O=S(=O)(Cc1cc(Cl)nc(-c2cccnc2)n1)c1ccccc1 11.9%
CC(=O)N1CCN(c2ccccc2NC(=S)NC(=O)c2cc3ccccc3o2)CC1 1.52%
COc1cccc(NC(=O)C2(C)CCN2C(=O)CCC2CCCC2)c1 (stereo unspecified) -1.05%
CC(C)(C)N(Cc1ccccc1)C(=O)COC(=O)CCc1c[nH]c2ccccc12 10.1%
Cc1occc(=O)c1OCc1c(Cl)cccc1Cl -9.29%
COc1ccc(-c2nnc(SC(C)C(=O)NC3CC3)o2)cc1 (stereo unspecified) 0.965%
COCCCn1c(C(=O)NC2CCCCC2)cc2c(=O)n3cccc(C)c3nc21 -4.49%
O=C(Cc1c[nH]c2ccccc12)N/N=C/c1cccc(F)c1 -9.63%
COC(=O)c1cc(Oc2ccc(S(=O)(=O)N3CCOCC3)cc2[N+](=O)[O-])cc(C(=O)OC)c1 -0.101%
COc1ccc(N(C(=O)c2cccnc2)S(=O)(=O)c2ccc(OC)c(OC)c2)cc1 0.917%
CC1(C)C(=O)CCC2(C)C1=CCC1C2C(=O)CC2(C)C1CCC2(O)C(=O)CO (stereo unspecified) -30.8%
CCCCN1C(=S)NC[C@@H]1C(C)CC (stereo partly specified) -1.6%
Nc1nc(CSc2nnnn2-c2ccccc2)nc(Nc2ccccc2)n1 4.76%
CCC(C)NC(=O)C1CCCN(C(=O)NC2CCCCC2)C1 (stereo unspecified) 2.71%
COc1ccc(-c2csc(C(O)c3cccc(Cl)c3)n2)cn1 (stereo unspecified) -10.4%
CC(C)c1ccc(Nc2ncccc2C#N)cc1 -6.55%
CCOc1ccc(CCNC(=O)COC(=O)c2ccc(C)c(S(=O)(=O)N3CCOCC3)c2)cc1OCC 1.76%
Cc1cc([N+](=O)[O-])nn1CC(=O)Nc1ccc(Cc2ccncc2)cc1 -10.7%
COc1cccc2c1C(=O)c1c(O)c3c(c(O)c1C2=O)CC(O)(C(C)=NNC(=O)c1ccc(Cl)c(Cl)c1)CC3OC1CC(N)C(O)C(C)O1 (stereo unspecified) -9.55%
CCO[C@@H]1OC(C(=O)NC2CC2)=C[C@H](C)[C@H]1CCCO -6.01%
COc1ccc(/C=C(\NC(=O)c2ccc(OCC(C)C)cc2)C(=O)OCc2ccco2)cc1 -7.94%
COC(=O)c1cc(S(=O)(=O)N2CCC(C(N)=O)CC2)oc1C -5.83%
COCCNC(=O)C1CCN(C(=O)C2CC(=O)N(c3ccc(C)cc3)C2)CC1 (stereo unspecified) -6.43%
O=C(Nc1ccc2cn[nH]c2c1)c1ccc(S(=O)(=O)N2CCOCC2)cc1 -3.76%
COc1cc([N+](=O)[O-])cc([N+](=O)[O-])c1NC(=O)N1CCOCC1 -13.5%
COc1cccc(CNc2ncc(-c3ccccc3)n2C)c1 -30.3%
N#Cc1ccc(COC(=O)Cn2nnc(-c3ccccc3)n2)cc1 -0.341%
COC(=O)[C@H]1C[C@H](OC(=O)NCc2ccccc2)[C@@]2(O)CN(S(=O)(=O)c3ccc(C)cc3)CC2[C@H]1C(=O)OC (stereo partly specified) -0.0644%
CC(C)Cc1ccc(S(=O)(=O)N2CCN(C(=O)c3ccco3)CC2)cc1 -6.64%
CCN(c1cccc(C)c1)S(=O)(=O)c1ccc(-c2coc(C)n2)cc1 -22%
Cc1csc(NC(=O)C2CCCN2C(=O)OCC(C)C)n1 (stereo unspecified) -5.09%
O=C1Nc2ccc(Br)cc2/C1=N/N=C/C1=C(N2CCOCC2)C(=C\c2ccccc2)/CC1 -26.8%
CC(C)(C)S(=O)N1Cc2cc(C(=O)NCCCN3CCOCC3)nc(-c3cccc(-c4cc5ccccc5o4)c3)c2[C@H]1CCO (stereo partly specified) -2.56%
NC(=O)c1cc(S(=O)(=O)N2CCCC2)ccc1OCc1ccc(F)cc1 -13.4%
COc1ccc(OC)c(S(=O)(=O)N2CCCC(C(=O)N3CCC(C(N)=O)CC3)C2)c1 (stereo unspecified) 7.76%
CCCC(=O)N1CCC1(C)C(=O)NCc1ccc(C(C)C)cc1 (stereo unspecified) -0.154%
COc1cccc(NC(=O)C2(C)CCN2Cc2ccccc2Cl)c1 (stereo unspecified) -7.17%
Cc1ccc2c(c1)C(O)(CC(=O)c1cccnc1)C(=O)N2 (stereo unspecified) -30%
CC1(C)CCSC(/C=C/c2ccccc2)=N1 -38.8%
O=C(c1cccnc1)N(Cc1ccccc1)C(=O)c1cccnc1 -3.67%
Cc1c(C=O)c2ccccn2c1C(=O)c1ccncc1 13.6%
C=C(C)CSc1nc(N)c2c3c(sc2n1)CCC3 -7.64%
CC(=O)Nc1ccc(S(=O)(=O)Oc2ccc(/C=N/N=C3/NC(=O)C(CC(=O)O)S3)cc2)cc1 (stereo unspecified) 1.2%
COc1ccc(C(=O)C[n+]2ccc(N)c(C)c2C)cc1 -3.23%
CC(C)Cc1nnc(NC(=O)CCC(=O)Nc2ccc3cn[nH]c3c2)s1 -12.9%
CC(C)CCNC(=O)c1cccnc1Sc1ccccc1 -21.6%
CC(=O)Nc1cc(-c2ccc(N3CCN(C)CC3)cc2)cn2c(-c3cccc(C(=O)N(C)C)c3)cnc12 -8.12%
CC(C)S(=O)(=O)c1csc(NC(=O)Nc2ccc(Cl)cc2)c1Cl -6.65%
CCOC(=O)C1(Cc2cccc(OC)c2)CCN(Cc2csc(C(C)=O)c2)CC1 -21.6%

Reference: PubChem BioAssay AID624464 (National Center for Advancing Translational Sciences (NCATS), 2012)
